The results in this text go back to PubChem BioAssay AID1508600 (Functional Genomics Laboratory (NCATS/FGL), 2020).

About 3,700 (7%) of roughly 53,000 sequences were called active. Only a selection was taken, and actives are over-represented in it overall. A number with no mark means an inactive call.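 The calls were made as follows: active = gene knockdowns whose robust z-score for IL-1 alpha signal is at least 2 or at most -2, so actives lie on both sides; inactive = the rest.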

The assay in a line: Components of the Cytosolic LPS Sensing Pathway: Gene Identification via Genome-wide siRNA Screen.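 Also: robust z of the log signal after scaling to non-targeting control siRNA wells of the plate.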 Conditions: RAW264.7 macrophages, IL-1a HTRF, actives lie on both sides, screened at 100 nM (by protocol), cells primed 5 h with Pam3CSK4 first. The gist of the method:
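IL-1a HTRF of supernatants after 24 hour LipidA transfection of Pam3CSK4-primed (5 hours) RAW264.7 cells, 48h post-siRNA transfection (100 nM). Scores: percent of plate negative-control median, then log-based robust z-score.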
In general terms: TR-FRET usually uses a lanthanide donor and a delayed reading to cut background.
As to CCAGCUAUACGAAGACUUCTT against Hdhd3, the z-score is 0.0525. Take GGUUUACUGUGAAAAAAGATT against Morc2b: the z-score was 0.0774. With CCACUAUGGCGACCAGAUUTT against Mfap2, the z-score is 0.0375. Turning to GGAAAAAAUUAAAGAGCACTT against Gmcl1, the z-score is 2.15 (active). For GGACAAGUCCUUUGCUGUGTT against Zmynd8, the z-score was -1.35.

As to GAAAUUUCCUAGAUGACUCTT against Vmn1r199, the z-score was -0.447. The figure for GGAGAGAUGUUUAUGAAUATT against Slc6a14 is -0.429. The figure for GGGACUGGCACCAUUUGUUTT against Cetn4 is -0.289; for GCCUUAAAAGACCUGACGUTT against Abca8b it is 2.12 (active); for GGCCUUAGAACAAGGAAUATT against Cdk7 it is -0.769.

As to GGACAGUUAAUGUUUCUGUTT against Clptm1l, the z-score was 0.254. In the case of GCUGCUCCCUCUAAUAAAATT against Cbr1 it was -0.913; in that of CGACCACAUGAGGAUGCAUTT against Zbtb20, -0.974. Regarding GCAACACAUUUGAACCACUTT against Usp15, the z-score is -1.79. The figure for GGAGAAAUUCUUCAAUGAGTT against Syt2 is -0.19; for CCUAGGUGUCACCAUGAACTT against Ssx9 it is 2.02 (active). For the sequence GCACCAUGUAUACAAAAGATT against Pcdhb3, the z-score was 0.0679. GGAGCUAGAUAGGAAAAAATT against Vill: the z-score was -1.44.

Regarding CCGGUUACCAAUUGAUAAATT against Smc3, the z-score is -1.15.

For GCUGUGGUACAACCACAUUTT against Lrrc8a, the z-score was -0.244. As to GCUAAUCGGAUGCUGAAGCTT against Psmb7, the z-score is 0.71. In the case of GGAUCUGUGAGAAUCAUAGTT against Rabgap1l it was -2.24 (active); in that of CCUUCUAGUACAAAAGUUGTT against Jmjd1c, 1.32; in that of GGAUGGUGUUGUGUUUAAATT against Chst2, 0.962. In the case of GGUUCACAGAAAUGGAUGATT against Zfp507 it was -2.91 (active); in that of GCUAGAAGCCUGACAUUUUTT against Tbca, -0.538.

Turning to GGAAGAAUGUGAUGACUCATT against Zfp11, the z-score was -0.471. In the case of CCACAAUUACCCAGUAUGATT against Olfr498 it was -0.939; in that of GGAAUGUACCCAUAAAAGUTT against Nudt19, 0.988; in that of GGACUAGAAGAUCUACACUTT against Olfr67, -0.921.

Consider GGAUCCUGCAUAUCUCAAATT against Mrps18c, for which the z-score is 0.186. In the case of GGACCGUCUGUCCUUUGUCTT against Nectin2 it was 0.618; in that of GCUAACCAUGUGACAAUAATT against Timm8a1, -1.39.

CGCAGACAGUUUGAGGCUGTT against Gpbp1: the z-score was -2.34 (active). GGAUGAGAAACCAUUUAAATT against Oas1f: the z-score is -1.08.

Regarding GGGUUUUUUUUUCCUUGAATT against Smndc1, the z-score was -0.313.

With GGAGAAAUGAAGAUUGUGGTT against Tmem218, the z-score was -2.31 (active). With CGGGAAGUAGUGCAACACCTT against Taldo1, the z-score is -0.902. The figure for GGAAACCUGAUUGCAUAUGTT against Nup37 is -0.259; for GGUCUACCAUGACACACGUTT against Prrg2 it is 0.519. In the case of GGAAUAGUGAAGGUACUUUTT against Cer1 it was 2.4 (active); in that of GGUGACCAGCAAGUCAUGCTT against Chrdl1, -0.663; in that of GGAACAAGAGAAUGAUGAATT against Col5a2, 0.343. The figure for GCAAAUCAGUCUAUCGCUGTT against Mcpt8 is 0.39; for GGAAGCUGGCAAGUUUAUGTT against Cfap161 it is -0.159.

In the case of GGAUAUCAUCGUGUUUAUUTT against Vps45, the z-score was 0.612. In the case of GGCUACUGGAGCAAGUUUATT against Apoc3 it was 2.48 (active); in that of GGCAGUUUGUUAAUGAAUGTT against Pcsk1, -0.901. The figure for GGAAGAAGGAACAUGAUCUTT against Mrpl52 is -0.928; for GGUGCAAGUGCAGUUUCAATT against Fxyd6 it is 2.38 (active); for “CCACUAAUAGUCGUAGAAUTT against Dand5” it is 0.535.

For the sequence GGAUCUGUUACUCUGAUACTT against Pias4, the z-score was 0.847. In the case of GGUAGAAGAGAGUAUCAACTT against Commd1 it was 1.28; in that of CCACACACUGAUCAACGUGTT against Unc93b1, 0.336; in that of GGCUUGAUGAAGAGAAUAUTT against Oog4, -1.45.

For “CCAGCCGUAUUACAACUACTT against Bpnt1”, the z-score was 2.12 (active). In the case of CCAAUUCGUGUUAAGGAACTT against Riox2 it was 0.212; in that of GGAAGAAAAGGGAUAUCAGTT against Xirp1, 0.253. Take GCACUACAUUGUGGCUGUCTT against Itpr3: the z-score was -2.57 (active). Take UAGUCAUCUUCACUCUCCUTT against Olfr1249: the z-score is -0.907. In the case of GGCAACAUGCGGACAACAUTT against Trim14, the z-score was -0.42. The figure for CCCGUAAGGUAACAAACCGTT against Polr3k is -1.14. In the case of GGUCAAAGAACAAAAAGAATT against Muc13 it was -0.176. Consider GGAAGAUUUGUUCUAUACUTT against Epgn, for which the z-score is 0.593. The figure for GCGGUGUGCUGGAUAAUUCTT against Vit is -1.63; for GCCUCUAUUCUACACCACATT against Gpr137 it is -2.1 (active). As to CGACAGUUACUUGCCCAGATT against Rasgrp3, the z-score was -1.36. Turning to GCCACUGAUGUAAGGCUCATT against Lurap1l, the z-score is 0.871. In the case of GGAGAUAAUUGGUUUACAGTT against Vmn1r23 it was -0.647; in that of GCAUACCUCCGUAUUGUGATT against Snx30, -0.868; in that of GAAGACUUCAAUCAACCAGTT against Trim6, -0.396.

Consider GGCAGAUUACUCUGAAUGATT against Prdx4, for which the z-score is 0.326.

Turning to GGCUGUGCAAGAUGUUCUATT against Gpr27, the z-score was 3.29 (active). In the case of CCUCGUUAUCCUCAUGGGATT against Alppl2 it was 0.649. With GUGAAGAAAGCACUGUUGATT against Olfr978, the z-score was 0.387. For the sequence GCAAUGUCGCCAAACGUAATT against Ikzf1, the z-score is 0.457. Take GGAACAAAAACUGGUGCGCTT against Emilin2: the z-score was 2.07 (active). The figure for CCUCAAAUUUUGGGUCUCATT against Bcat2 is -1.48; for GGUCUAUCCCAUCAUGCCUTT against Clcnka it is 0.583. With CGGGUGAUGCCUAUGUCAUTT against Gsn, the z-score is 0.837. The figure for GGACAAGAUGAACUUUUCCTT against Pomp is -2.85 (active); for GGUGGACAUGUGGAAUGAUTT against Ubxn11 it is 0.463. In the case of GGAGCUGAAGAUCAAGGAGTT against Pkn3 it was -0.849; in that of GGUUCAAGGGCCAGAUCCUTT against Rpl32, 0.887. For the sequence GCAUAAAGCACCCGGAGAGTT against Zbtb32, the z-score was -1.53. The figure for GGAUAGAAACAUUUCUGUGTT against Olfr1145 is 2.1 (active); for GGUUAUGCAUUACUCUCUUTT against Prkdc it is 0.0207; for GGAAAGAAUCCACUUGCAUTT against Xkr5 it is -1.35. In the case of GGUGGAGGAACGAAAGUUUTT against Ribc1 it was 0.625; in that of GCCAAAAAGUGUGUGUUGGTT against Olfr731, 0.0799. The figure for GGUCCUAAUUCGAAGCAGATT against Emc3 is -0.589; for GGUCGAAAUGAUCUCCAACTT against Poli it is -0.687; for GGAUAUCACAUAGCAUCGGTT against 1700025G04Rik it is -0.742.

For the sequence GCGGUUUCUUACCAAUAACTT against Cyp1a2, the z-score was 0.984. The figure for GGAAUUCUACCUGAAAAUCTT against Arel1 is 0.122; for GCAGUUGUCACUGGCAAGUTT against Aqp2 it is 2.21 (active); for GGAUAUGGACUAUUCACGGTT against Dgat1 it is -1.32. The figure for GCCGUGUGGUAAUAGUGUCTT against Dhrs13 is 0.442; for GGAUCCGUGCUGAAGUUUUTT against Cep20 it is -0.338; for GCUUGAGUAGUGCAGAAACTT against Jmjd1c it is -1.15. In the case of CCGUAAGAAGGAAAACGCATT against Kcnd1 it was -0.506; in that of GGACAAUUACAACACUCAATT against Ablim3, -0.00526; in that of GGCACUCAAUGUCUUCUAUTT against Nbeal1, 0.516.

For CGAAAUCCUAGUUUCGUCCTT against Spns1, the z-score is 3.29 (active). The figure for GGGUCAAGUUUACAGAUGATT against Luc7l is 0.0159. In the case of GGAUGUCUGACACAAGUGUTT against Olfr390 it was 3.42 (active); in that of GGAACCCUUUUCAAAAGAGTT against Bclaf3, 0.112; in that of GGACAAGGAUAGUAGUAAGTT against Parp1, -0.122.
